# Reference: PubChem BioAssay AID489025 (Southern Research Specialized Biocontainment Screening …, 2010)
# Hit rate of the full screen: of about 2,300 compounds, about 790 (34%) were called active. The list shows a part of the results. Potency and affinity values are given separately. Values without a mark were called inactive. The rule behind the calls is not given here.
# Experiment: THP-1 cell cytotoxicity, dose response, cytotoxicity control for non-replicating M. tuberculosis project (AID 489025)
# Conditions: THP-1 cell viability; series mostly up to 40 µM; viability: at the top concentration
row,Compound,viability [%]
1,COc1cccc(/C=N/N2C(=O)CSC2=S)c1O,112
2,CCCC(C)C(=O)Nc1ccc(Cl)cn1 (configuration not stated),114
3,O=[N+]([O-])c1ccc(N2CCCCCC2)c2nonc12,112
4,CC1CCCN(CCC(=O)c2ccc(Br)cc2)C1 (configuration not stated),98.7
5,C/C(=N\Nc1cccc2cccnc12)c1ccccn1,79.8
6,CC(OC(=O)c1ccc2c(=O)n3c(nc2c1)CCCCC3)C(=O)Nc1ccc(Cl)cn1 (configuration not stated),80.8
7,CCOC(=O)c1cc(-c2csc(COc3ccccc3)n2)on1,95.9
8,Cc1occc1C(=O)N/N=C/c1ccc[nH]1,82.8
9,O=C(N/N=C/c1cn[nH]c1-c1ccccc1)c1ccco1,96.9
10,Cn1cccc1/C=N/NC(=O)c1ccco1,102
11,COc1cc(Cl)cc(/C=N/NC(N)=O)c1O,103
12,O=C(OCc1ccc([N+](=O)[O-])cc1)c1cc2ccccc2oc1=O,96.3
13,Cc1cccc(NC(=O)c2cc3ccccc3oc2=O)c1,87.6
14,Cc1cc(C)n(-c2ccc(C(=O)OCC(=O)Nc3cc(Cl)ccc3[N+](=O)[O-])cc2)n1,104
15,COc1ccccc1/C=C/C=N/NC(=O)c1ccncc1,75.8
16,COc1ccc(OC(=O)C2CC(=O)N(c3ccc(C)cc3)C2)cc1 (configuration not stated),108
17,O=C(COC(=O)c1cccs1)NCCC1=CCCCC1,96.1
18,CCCCN(C)C(=O)c1cc2cc3ccc(OC)cc3nc2s1,85.8
19,CN(CC(=O)Nc1ccc(C#N)cc1)Cc1ccc(Cl)c(Cl)c1,102
20,Cc1ccnc(NC(=O)COc2ccc3c(c2)CCC3)c1,107
21,Cc1cccnc1NC(=O)COc1ccc2oc3c(c2c1)CCCC3,79.2
22,O=C(O)COc1ccc2occ(C(=O)c3ccccc3)c2c1,118
23,CC(=O)N1N=C(c2ccccc2)OC1c1ccc([N+](=O)[O-])s1 (configuration not stated),99.8
24,O=C(N/N=C/c1ccc([N+](=O)[O-])s1)c1ccncc1,102
25,Cc1onc(-c2ccccc2)c1C(=O)Nc1nnc(COc2ccc(Cl)cc2)s1,102
26,CC(/C=C/c1ccco1)=N/NC(=O)c1ccc(C)nc1,94.9

row,Compound,viability [%]
1,O=C(N/N=C\c1ccco1)c1cncc(Br)c1,108
2,CNC(=S)N1CCN(c2c(F)cc3c(=O)c(C(=O)O)cn(C4CC4)c3c2OC)CC1C (configuration not stated),110
3,O=C(Oc1ccc(F)cc1)c1ccc2c(=O)n3c(nc2c1)CCC3,106
4,CCN(CC)C(=O)c1sc2nc(-c3ccccc3)ccc2c1N,72.4
5,O=C(Nc1ccc(Br)cc1)c1cc([N+](=O)[O-])cc([N+](=O)[O-])c1,92
6,Cc1ccc(C(=O)CCNc2ccc(F)c(Cl)c2)o1,116
7,CCCCSc1nnc(-c2ccc(C)cc2)o1,108
8,CC1=NN(c2ccc(C(=O)O)cc2)C(=O)/C1=C\c1ccc(OC(=O)c2cccs2)cc1,112
9,CCC(=O)N/N=C/c1ccc(-c2ccc(Cl)cc2)o1,103
10,O=C(N/N=C/c1ccc(Br)s1)c1ccncc1,112
11,O=C(N/N=C/c1cccs1)c1cncc(Br)c1,101
12,Cc1ccc(/C=N/NC(=O)c2ccncc2)s1,114
13,COc1ccc(C(=O)COC(=O)c2ccc([N+](=O)[O-])s2)cc1OC,98.1
14,Cc1ccc(C(=O)N/N=C\c2ccc[nH]2)cn1,97.8
15,Cc1ccc(NC(=O)CC2SC3=NCCCN3C2=O)c(C)c1 (configuration not stated),86.8
16,CCC1CCC(c2nnc(-c3ccc([N+](=O)[O-])cc3)o2)CC1 (configuration not stated),110
17,Nc1ccc(Br)c2cccnc12,110
18,CCC(C)n1c(=S)[nH]c2ccccc2c1=O (configuration not stated),90.4
19,CC(C)(C)OC(=O)N/N=C\c1ccc([N+](=O)[O-])s1,113
20,O=C(N/N=C/c1ccc(Br)s1)c1cccnc1,112
21,COc1cc(/C=C2/C(=O)NN(c3cccc(F)c3)C2=O)ccc1OC(=O)c1ccco1,111
22,CCOc1ccc(Nc2ccc([N+](=O)[O-])c3nonc23)cc1,83.1
23,CS/C(Nc1cc(Cl)ccc1Cl)=C(/C#N)C(=O)c1ccco1,72.6
24,Cc1ccc(NC(=O)C(=O)NNC(=O)c2ccccc2C)cc1Cl,86.4
25,CCOC(=O)N1CCN(c2cc(C)c([N+](=O)[O-])cc2F)CC1,92.8
26,Cc1ccc(CN2CC(C(=O)OCc3ccccc3Cl)CC2=O)cc1 (configuration not stated),121

row,Compound,viability [%]
1,Cc1cccc(C)c1NC(=O)c1sc(N)nc1-c1ccccc1,100
2,Cc1ccc2cc(/C=N/NC(=O)[C@H](C)NC(=O)OC(C)(C)C)c(Cl)nc2c1,84.4
3,Cc1ccc(NC(=O)c2noc(C(C)C)c2[N+](=O)[O-])cc1,99.2
4,O=C(N/N=C/c1cccc(F)c1)c1c(O)c2ccccc2[nH]c1=O,80.8
5,CC(=O)Oc1ccc(/C=C2\N=C(C3CCCCC3)OC2=O)cc1,106
6,COc1cc(N=c2ssnc2Cl)cc(OC)c1OC,85.6
7,O=C(CCSc1nnc(-c2ccncc2)o1)Nc1cccc(Cl)c1,82.2
8,CCn1ccc(C(=O)Nc2cccc(Cl)c2)n1,99.6
9,CCN1CCN(Cc2cc(C(C)(C)C)c(O)c(C(C)(C)C)c2)CC1,107
10,CCCCOC(=O)Cn1c(-c2ccccc2)nc2ccccc2c1=O,107
11,CC(=O)Nc1cccc(-c2nc3ccccc3c(=O)o2)c1,93
12,O=C(Nc1ccccn1)c1ccc(C(=O)c2ccccc2)cc1,86.9
13,CCCOC(=O)c1ccc(NC(=O)c2ccc(Br)o2)cc1,70.8
14,O=C(Nc1cccnc1)c1ccc(-c2ccc(Cl)cc2)o1,78
15,CC(C)(C)c1ccc(OCCC(=O)OCC(=O)NC2CC2)cc1,97.6
16,O=C(NC1CCOc2ccccc21)c1ccc(Cl)nc1 (configuration not stated),104
17,Cc1ccccc1-n1nnc2c(=O)oc3ccccc3c21,117
18,NC(=O)C1CCN(C2CC(=O)NC2=O)CC1 (configuration not stated),125
19,O=C(c1cc2ccccc2o1)c1nc2c(n1O)CCCCC2,101
20,O=C(Nc1ncc(Cc2ccccc2)s1)C1=NCCN1,101
21,CCOC(=O)Cc1ccc(NCc2ccc(Cl)cc2)cc1,82.2
22,CCOC(=O)C1(O)CC(C)=NN1C(=O)c1cccc(Br)c1 (configuration not stated),88.5
23,CCOC(=O)c1c(C)nc2c3ccccc3ccn12,113
24,CCOC(=O)Cc1cc(=O)n2[nH]cc(-c3ccc(Cl)cc3)c2n1,87.2
25,O=C1CC(N2CCN(c3ccccc3)CC2)C(=O)N1CCc1ccccc1 (configuration not stated),97.6
